High-throughput results: PubChem BioAssay, National Center for Advancing Translational Sciences (NCATS)
The list is not random: actives were taken first. Their share in the collection is about 9.2%.
FLuc counter: firefly luciferase modulation, counter-screen for miR-21 project; P08659; purified FLuc, Km substrates, luminescence inhibition; Potency, µM (series often up to 57.5 µM), inactives show top-dose activity change, negative = inhibition, actives largely listed as inhibitors; 6.9% of 360,000 active; AID 588342;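 note: plate controls were vehicle for no effect and reference inhibitor for full effect; nearly all actives have a fitted effect of over 55% in size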
Target sequence (P08659 whole entry, looked up): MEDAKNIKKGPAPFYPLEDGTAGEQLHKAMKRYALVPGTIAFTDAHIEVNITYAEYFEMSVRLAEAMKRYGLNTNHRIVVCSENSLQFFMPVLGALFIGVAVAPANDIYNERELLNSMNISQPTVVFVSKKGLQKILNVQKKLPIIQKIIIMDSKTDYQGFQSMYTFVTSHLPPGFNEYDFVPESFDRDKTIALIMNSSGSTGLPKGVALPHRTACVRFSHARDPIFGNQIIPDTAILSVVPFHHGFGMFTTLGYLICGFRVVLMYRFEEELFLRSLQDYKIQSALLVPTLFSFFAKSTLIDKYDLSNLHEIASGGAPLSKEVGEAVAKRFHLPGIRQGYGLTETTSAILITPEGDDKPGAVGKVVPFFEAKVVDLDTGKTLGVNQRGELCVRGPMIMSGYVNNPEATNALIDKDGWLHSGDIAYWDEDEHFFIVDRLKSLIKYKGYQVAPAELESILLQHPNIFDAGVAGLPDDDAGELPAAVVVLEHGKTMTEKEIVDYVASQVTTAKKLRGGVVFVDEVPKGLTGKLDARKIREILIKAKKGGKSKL
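Purified P. pyralis luciferase, 10 nM final, with Km-level 10 uM D-luciferin and 10 uM ATP in 50 mM Tris acetate pH 7.5, 10 mM Mg acetate, 0.01% Tween-20, 0.05% BSA; 6-point qHTS titration about 60 µM downward; luminescence read.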
Rab9 prom act: activators of Rab9 promoter; Huh7 Rab9 promoter-luciferase reporter, luminescence, 24 h; Potency, µM (highest dose often 9.22 µM), without a hit: at the highest dose activation, negative = inhibition, usual class: activators; 2.8% of 320,000 active; note: % of control where 0% means no effect; nearly all actives have a fitted effect of over 60% in size
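Using Huh7 cells stably transfected with Rab9 promoter–luciferase, compounds were incubated 24 h at 37 °C, 5% CO2; luciferase luminescence was read 10 min after reagent addition.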
NPC1 prom act: activators of NPC1 promoter. Huh7 NPC1 promoter luciferase reporter, 24 h. Potency, µM (doses to about 9.22 µM), inactives show at the highest dose activation, hits mostly activators. 2.4% of 320,000 active; note: % of control where 0% means no effect; nearly all actives have a fitted effect of over 60% in size
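In 1536-well qHTS, Huh7 cells harboring an NPC1 promoter–luciferase construct received compound for 24 h; activation was quantified by luminescence following luciferase reagent addition.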
ELG1 genotoxic: induces genotoxicity in HEK293T cells with luciferase-tagged ELG1; HEK293T ELG1-luciferase reporter, luminescence, 16 h; Potency, µM (series often up to 46 µM), for the others: top-dose activity change, positive = activation, most hits filed as activators; 1.3% of 330,000 active; AID 504466; note: % of control where 0% means no effect; nearly all actives have a fitted effect of over 60% in size
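After overnight (16 hr) compound treatment at 37 °C, ELG1-luciferase HEK293T cells were lysed with ONE-Glo; luminescence quantified 30 min later at room temperature.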
ELG1 DNA repair: inhibitors of ELG1-dependent DNA repair in HEK293T cells; Potency, µM (series often up to 46.1 µM), without a hit: at the top dose activity change, negative = inhibition, usual class: inhibitors; 2.3% of 330,000 active; AID 504467; HEK293T ELG1-luciferase reporter, luminescence, 16 h; DNA damage induced by 5-fluorouridine; note: % is set by controls: 0 for no effect and ±100 for the full control effect; nearly all actives have a fitted effect of over 55% in size
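Overnight (16 hr) co-exposure of 2,000 cells/well to 5-fluorouridine and compound at 37 °C preceded detection. Luciferase was quantified via ONE-Glo luminescence; loss of signal denotes inhibition.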
SMN2 splice up: increases expression of the SMN2 splice variant. HEK293 SMN2-luciferase splicing reporter, luminescence, 30-36 h. Potency, µM (doses to about 46.1 µM), without a hit: at the top dose activity change, positive = activation, actives largely listed as activators. 2.8% of 210,000 active. AID 1458; note: % of control where 0% means no effect; nearly all actives have a fitted effect of over 55% in size
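HEK293 cells carry an SMN2 minigene-luciferase reporter in which exon 7 inclusion puts luciferase in frame. Cells were seeded at 2000 cells/well, attached for 10-12 hours, then exposed to compounds for 30-36 hours at 37C before ONE-Glo luminescence.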
Active calls of the source: *; ? = inconclusive; / = not tested or not shown; [ ] = remark or other dose. Calls come from the whole dose curve; as a rule, active = well fitted curve in the direction sought with a large enough effect; inconclusive = small, poorly fitted or top-dose-only effect, or another doubt; inactive = no such curve, though single readings can be large; an effect the other way counts as inactive or inconclusive. Potency is the fitted concentration of half-maximal effect.

SMILES | FLuc counter | Rab9 prom act | NPC1 prom act | ELG1 genotoxic | ELG1 DNA repair | SMN2 splice up
CC(=O)Nc1sc(-c2ccc(Cl)cc2)nc1-c1ccccc1 | -14% | -3% | -7% | 1% | 13% | /
CCn1c(=O)c(=O)n(CC)c2cc(N3CCCCC3)c(NC(=O)c3ccc(OC)c(OC)c3)cc21 | 4% | / | / | / | / | 3%
CCn1cc(C(=O)NC2CCC(C)CC2)c(=O)c2cc(S(=O)(=O)N3CCCCC3)ccc21 (stereo not given) | 21µM* | ? | ? | 9% | ? | 13µM*
O=C(NC1CCCC1)c1ccc(CN2CCOCC2)cc1 | -5% | 16% | 9% | 12% | ? | -1%
Cn1c(=O)c(C(=O)Nc2cnccn2)c(O)c2ccccc21 | 2% | ? | 13% | 16% | ? | 13µM*
COc1cc(S(=O)(=O)NC2CCCCC2C)ccc1F (stereo not given) | -1% | 7% | -1% | -5% | -8% | /
Fc1cccc2sc(N3CCCCC3)nc12 | 19µM* | ? | ? | 13µM* | ? | ?
CCC(C)[C@H](NC(=O)[C@@H]1CSC2c3ccccc3C(=O)N21)C(=O)N1CCCCC1 (stereo not given in full) | 1% | -6% | -3% | 2% | 8% | /
CCCCCC(=O)Nc1cccc(C2=NOC3(C2)C[C@H](C(N)=O)N(C(=O)COc2ccc(Cl)cc2)C3)c1 (stereo not given in full) | -16% | -6% | -9% | -15% | 7.3µM* | /
C/C(=N\NC(=O)c1nnn(-c2nonc2N)c1-c1ccccc1)c1ccccc1O | 0% | -37% | -35% | 5% | 1.8µM* | /
O=C(Nc1cccnc1)c1ccc(Cl)c(S(=O)(=O)N2CCOCC2)c1 | 2% | 6% | -2% | -5% | ? | /
COC(=O)Nc1ccc(S(=O)(=O)N2CCCC(C(=O)Nc3cccc4c3OCCO4)C2)cc1 (stereo not given) | 1% | -6% | -1% | -6% | 21µM* | 25%
CCCC(=O)Nc1nc2ccc(OCC)cc2s1 | 11µM* | 2.2µM* | 2.8µM* | ? | ? | 22µM*
Cc1nc(N2CCCC2)ncc1C(=O)N1CCN(c2ccccc2F)CC1 | 3% | / | / | / | / | /
O=C(CSc1nc2ccccc2c(=O)n1NC(=O)c1ccccc1)c1ccccc1 | 12µM* | 3.5µM* | ? | ? | ? | ?
CC(C)[C@H](NC(=O)NCCc1ccccc1)C(=O)O | 4% | 0% | 6% | 0% | ? | 6%
Nc1[nH]n2c(=O)cc(-c3ccccc3)nc2c1N=Nc1ccc2c(c1)OCO2 | 5.4µM* | -8% | -6% | -2% | 5% | /
CC(=O)c1c(C(C)=O)c(C)n(-c2ccc(O)cc2)c1C | 5% | / | / | / | / | -9%
COc1ccc(/C=C/C(=O)c2ccc(O)cc2)cc1 | 3.4µM* | ? | 11% | ? | ? | /
CC(C)Oc1ccc(C(=O)NC2CCS(=O)(=O)C2)cc1 (stereo not given) | 4% | 5% | -3% | 0% | ? | -6%
COc1cc(OC)c(NC(=O)C2CC(=O)N(c3ccc4c(c3)OCCO4)C2)cc1Cl (stereo not given) | 1% | -3% | -2% | 2% | -21% | /
Cc1cccc(NC(=O)Cn2nc(-c3ccccc3)c3cnc4ccccc4c32)c1 | 0% | / | / | / | / | /
Oc1ccc(NCc2ccc(OCc3ccccc3Cl)cc2)cc1 | 27µM* | / | / | / | / | 7%
Cc1ccc(S(=O)(=O)c2cn(C)c3cc(N4CCN(C)CC4)c(F)cc3c2=O)c(C)c1 | 0% | -4% | 1% | ? | 21% | /
COc1ccc(-c2csc(Nc3ccccn3)n2)cc1OC | 6.7µM* | 2µM* | 1.8µM* | 2.3µM* | ? | /
SMILES | FLuc counter | Rab9 prom act | NPC1 prom act | ELG1 genotoxic | ELG1 DNA repair | SMN2 splice up
CCCN1C(=O)c2cc(C(=O)Nc3ccccc3C)ccc2C1Nc1ccccc1C (stereo not given) | 2% | -15% | 1% | -7% | 23µM* | /
COc1ccc(CCNC(=O)CCCn2c(=O)c3ccccc3n(Cc3ccccc3)c2=O)cc1OC | -11% | / | / | / | / | -3%
COc1ccc(C2CC(c3ccccc3)=NN2c2ccc(Cl)c(C(=O)O)c2)cc1 (stereo not given) | 21µM* | 0% | 0% | 6% | 6% | /
COCCN(C(=O)c1ccccc1F)c1nc(-c2ccc(OC)cc2)cs1 | ? | 22% | ? | 10% | 14% | /
NNC(=O)c1ccc(COc2ccc3c(c2)CCC3)o1 | ? | 4µM* | ? | 3% | ? | 16µM*
CC(C)(C)OC(=O)NCCCCCNC(=O)c1nc[nH]c1C(=O)N1CCc2ccccc2C1 | / | / | / | -8% | 16µM* | /
CCOC(=O)C1=C(c2ccccc2)c2ccc(OC)cc2N(S(=O)(=O)C(F)(F)F)C1C(=O)OCC (stereo not given) | / | / | / | -3% | 15µM* | /
CC(C)CNc1nc(N)c([N+](=O)[O-])c(N2CCCCCC2)n1 | 0% | -1% | -1% | -9% | 7.3µM* | /
CCCOc1ccc(OC(=O)c2ccc(Br)o2)cc1 | 9.5µM* | -3% | -4% | 3% | -6% | -7%
C=CCn1c(NC(=O)c2ccc(C)cc2)nc2ccccc21 | ? | ? | 2.8µM* | ? | ? | /
O=C(Nc1cccnc1Cl)c1cc(-c2ccc(O)cc2)on1 | ? | 25% | -3% | ? | -4% | /
CCc1ccc(OCc2nc(-c3ccccn3)no2)c(Br)c1 | 0.54µM* | 0.4µM* | 0.32µM* | ? | ? | 0.5µM*
